# Experimental data reported in PubChem BioAssay.
# “And” between values parts separate entries of the source, which are not always exact repeats. Equal entries are not always repeated. The source made the active and inactive calls. Unless noted, no stated cut-off is given here; in the data, active means inhibition above about 80%; inactive means the rest.
# How the values were obtained:
# [1] = compounds altering circadian rhythm period length – cell-based, LOPAC library, luminescence reporter (AID 2774; call rule not given here;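 further: values are relative to mean of DMSO wells on each plate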); conditions: circadian reporter cells, at 7 µM, actives lie on both sides
# [2] = test system: Hepatitis C virus NS3 helicase; experiment: blockers of NS3h binding to ssDNA – biochemical, fluorescence polarization, LOPAC1280 library, primary screen (AID 687035; in the data active means inhibition above about 37%); conditions: Purified HCV NS3 helicase, Cy5-dT15 ssDNA binding fluorescence polarization; stronger effect = higher value; concentration not given here
# [3] = compounds altering Cy5-DNA-NS3h complex signal – biochemical, LOPAC1280, artefact control for HCV NS3 helicase inhibitor project (AID 687037; call rule not given here); conditions: Cy5-DNA-NS3h complex fluorescence interference counterscreen
# [4] = blockers of cellular phospholipid synthesis – cell-based, LOPAC library, screen 4, primary screen (AID 1347384; call rule not given here); conditions: animal cells, phospholipid biosynthesis inhibition screen; at 10 µM
# [5] = galactose survival enhancers in mitochondrial complex I cybrids – cell-based, galactose medium, ATP luminescence, primary screen (AID 1645843;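 active means z-score of at least 1.8 in each of two replicates, scored against plate mean and spread of sample wells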;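 further: positive z means more ATP and so rescue of galactose-driven cybrid death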); conditions: complex I mutant cybrid cells, 72 h, stronger effect = higher value
# [6] = P. berghei load reduction in hepatocytes – cell-based, HepG2, luciferase luminescence, HepG2 viability, primary screen (AID 624349; in the data active means parasite load remaining mostly below about 12%, no sharp cut-off; inactive means mostly above about 10%;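 further: 100% = mean of DMSO negative control wells on the same plate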); conditions: P. berghei liver stage in HepG2, luciferase luminescence, concentration not given here; parasite load remaining: stronger effect = lower value; viability: measured here: HepG2 viability without parasites
# [7] = target: NAD(+) hydrolase SARM1 (Homo sapiens) (UniProt Q6SZW1); experiment: blocking NAD cleavage by SARM1 SAM-TIR – cell lysate, NAD-Glo luminescence (AID 1508614;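 active means compound whose remaining NAD level is above about 45 nM, limit read from the data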); conditions: SAM-TIR HEK293T lysate NADase, at 1 µM, stronger effect = higher value
# Sequence of NAD(+) hydrolase SARM1 (Homo sapiens) (Q6SZW1 whole entry, looked up, the tested form may be a part): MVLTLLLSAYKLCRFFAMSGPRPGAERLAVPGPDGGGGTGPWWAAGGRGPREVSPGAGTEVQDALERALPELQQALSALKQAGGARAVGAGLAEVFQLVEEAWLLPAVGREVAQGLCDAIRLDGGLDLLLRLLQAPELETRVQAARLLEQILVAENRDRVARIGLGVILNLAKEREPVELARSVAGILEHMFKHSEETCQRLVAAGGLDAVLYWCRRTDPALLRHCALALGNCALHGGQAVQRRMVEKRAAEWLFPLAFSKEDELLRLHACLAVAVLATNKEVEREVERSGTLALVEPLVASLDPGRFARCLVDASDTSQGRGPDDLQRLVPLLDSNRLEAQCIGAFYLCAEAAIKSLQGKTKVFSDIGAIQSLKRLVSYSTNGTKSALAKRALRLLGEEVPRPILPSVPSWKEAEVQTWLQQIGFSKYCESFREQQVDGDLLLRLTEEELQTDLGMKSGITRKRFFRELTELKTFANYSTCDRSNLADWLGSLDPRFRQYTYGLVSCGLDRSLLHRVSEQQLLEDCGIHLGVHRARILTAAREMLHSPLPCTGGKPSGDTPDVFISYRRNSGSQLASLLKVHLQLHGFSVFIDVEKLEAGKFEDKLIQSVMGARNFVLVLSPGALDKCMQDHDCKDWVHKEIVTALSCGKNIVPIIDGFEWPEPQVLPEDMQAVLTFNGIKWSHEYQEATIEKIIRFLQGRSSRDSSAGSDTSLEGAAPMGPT
# [8] = target: Mitogen-activated protein kinase 7 (Homo sapiens) (UniProt Q13164); experiment: Gal4-ERK5 driven luciferase induction – cell-based, HTS, primary screen (AID 1508626;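 active means luciferase signal above three times the same-plate solvent-only control wells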;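 further: luciferase driven by Gal4-ERK5 fusion binding five Gal4 sites before minimal TATA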); conditions: HeLa Gal4-ERK5 transactivation, 18 h, at 5 µM, stronger effect = higher value
# Sequence of Mitogen-activated protein kinase 7 (Homo sapiens) (Q13164 whole entry, looked up, the tested form may be a part): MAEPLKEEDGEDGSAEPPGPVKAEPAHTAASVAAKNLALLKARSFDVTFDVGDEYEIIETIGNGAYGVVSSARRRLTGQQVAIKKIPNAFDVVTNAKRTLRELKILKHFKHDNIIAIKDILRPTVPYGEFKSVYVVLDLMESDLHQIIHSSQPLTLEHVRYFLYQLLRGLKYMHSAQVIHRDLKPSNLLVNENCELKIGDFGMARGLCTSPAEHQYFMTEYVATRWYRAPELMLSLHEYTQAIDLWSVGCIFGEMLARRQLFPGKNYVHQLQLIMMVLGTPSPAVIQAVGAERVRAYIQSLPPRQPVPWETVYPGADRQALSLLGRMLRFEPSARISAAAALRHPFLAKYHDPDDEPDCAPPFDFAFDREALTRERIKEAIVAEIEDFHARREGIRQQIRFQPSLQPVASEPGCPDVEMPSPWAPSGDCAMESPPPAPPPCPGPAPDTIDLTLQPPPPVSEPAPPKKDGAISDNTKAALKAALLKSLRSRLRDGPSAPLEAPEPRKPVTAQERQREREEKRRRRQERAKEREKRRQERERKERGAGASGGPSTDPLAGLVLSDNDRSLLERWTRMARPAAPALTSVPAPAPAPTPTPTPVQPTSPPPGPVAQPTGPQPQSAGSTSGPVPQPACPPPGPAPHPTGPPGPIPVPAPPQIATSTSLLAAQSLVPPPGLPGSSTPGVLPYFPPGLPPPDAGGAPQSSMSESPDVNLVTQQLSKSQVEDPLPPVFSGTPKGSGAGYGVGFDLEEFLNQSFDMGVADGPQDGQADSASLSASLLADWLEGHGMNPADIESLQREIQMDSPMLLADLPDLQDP
# [9] = growth inhibition, single agents and combos, LFS_MB_1R, cell-based, cisplatin or BGB combos, synergistic combos for chromothripsis tumors (AID 1671452); conditions: LFS_MB_1R medulloblastoma cells, stronger effect = higher value;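 further: cells exposed for 96 hours before readout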
# [10] = growth inhibition, single agents and combos, CRL2098, cell-based, BGB or cisplatin IC20 combos, synergistic combos for chromothripsis tumors (AID 1671454); conditions: CRL2098 osteosarcoma cells, drug combinations, stronger effect = higher value;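 further: cells exposed for 96 h before readout; 0% = vehicle DMSO and 100% = killing by high DMSO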
# [11] = growth inhibition, single agents and combos, HD-MB03, cell-based, BGB or cisplatin IC20 combos, synergistic combos for chromothripsis tumors (AID 1671455; in the data active means inhibition above about 83%;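 further: 0% = vehicle DMSO and 100% = high DMSO as cytotoxic control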); conditions: HD-MB03 medulloblastoma cells, stronger effect = higher value
# [12] = growth inhibition, single agents and combos, UWB1.289, cell-based, BGB or cisplatin combos, synergistic combos for chromothripsis tumors (AID 1671456); conditions: UWB1.289 ovarian carcinoma cells, stronger effect = higher value;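 further: cells exposed to compound for four days; 0% = vehicle DMSO and 100% = killing by high DMSO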
# [13] = growth inhibition, single agents and combos, LFS_MB_2R, cell-based, cisplatin combos, synergistic combos for chromothripsis tumors (AID 1671457); conditions: LFS_MB_2R medulloblastoma cells, stronger effect = higher value;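 further: cells exposed to compound for four days before readout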
# [14] = UWB1.289_BRCA1 ovarian cancer growth, cell-based, BGB or cisplatin combinations (AID 1671459); conditions: UWB1.289 BRCA1 ovarian carcinoma, drug combinations, stronger effect = higher value
# [15] = drug combination toxicity in non-malignant astrocytes – cell-based, BGB or cisplatin IC20 combos, cytotoxicity control for chromothriptic childhood tumor combination screen (AID 1671460); conditions: Human astrocytes, viability inhibition, drug combinations, at 0.5 µM, stronger effect = higher value;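 further: cells exposed to compounds for 96 hours before viability readout; 0% = vehicle and 100% = killing control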
# [16] = compounds altering viability of human ES cells (AID 493140; call rule not given here;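 further: cells exposed to compounds for four days before counting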); conditions: human embryonic stem cell survival screen; stronger effect = higher value
# [17] = liver-stage malaria parasite load reduction – cell-based, known kinase inhibitor set, luminescence, hepatoma host viability (AID 624392; call rule not given here;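 further: infected cells incubated roughly two days before readout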); conditions: Plasmodium liver stage in hepatoma cells, luciferase luminescence, concentration not given here; liver cell % of control: measured here: host liver cell viability; parasite % of control: stronger effect = lower value
# [18] = measured here: combination with BGB IC40, at 0.05 µM
# [19] = measured here: combination with cisplatin, at 0.5 µM
# [20] = measured here: combination with cisplatin, at 5 µM
# [21] = measured here: combination with BGB at IC20, at 0.5 µM
# [22] = measured here: combination with cisplatin at IC20, at 0.5 µM
# [23] = measured here: combo with BGB at IC20, at 0.5 µM
# [24] = measured here: combo with cisplatin at IC20, at 0.5 µM
# [25] = measured here: inhibition with BGB combination, at 0.05 µM
# [26] = measured here: inhibition with cisplatin combination, at 0.05 µM
# [27] = BGB combination, concentration series, at 5 µM
# [28] = cisplatin combination, concentration series, at 5 µM
# [29] = measured here: combo with BGB IC20
# [30] = measured here: combo with cisplatin IC20
smiles,measurement,setting,value
O=c1c2ccccc2nc2n1CCc1c-2[nH]c2ccccc12,period change,[1],0.11 h (inactive)
same,inhibition,[2],2% (inactive)
same,fluorescence ratio (interference),[3],1 (inactive)
same,outcome,[4],inactive
same,z-score,[5],1.2 (inactive)
CC(C)CN(C[C@@H](O)[C@H](Cc1ccccc1)NC(=O)O[C@H]1CCOC1)S(=O)(=O)c1ccc(N)cc1,parasite load remaining,[6],15.6% (inactive)
same,viability,[6],75.5%
same,z-score,[5],0.4 (inactive)
CCC(=O)OCC(=O)[C@@]1(OC(=O)CC)[C@@H](C)C[C@H]2[C@@H]3CCC4=CC(=O)C=C[C@]4(C)[C@@]3(F)[C@@H](O)C[C@@]21C,remaining NAD,[7],10 nM (inactive)
same,luciferase signal,[8],156 AU (inactive)
CNCc1ccc(-c2[nH]c3cc(F)cc4c3c2CCNC4=O)cc1,inhibition,[9]; at 0.5 µM,-10.6% (inactive) and -7.69% (inactive)
same,inhibition,[9]; [18],-6.36% and 4.87%
same,inhibition,[9]; [19],19.1% and -25%
same,inhibition,[9]; [20],-18.5% and -25.3%
same,inhibition,[10]; at 0.5 µM,-36.2% (inactive) and -5.02% (inactive)
same,inhibition,[10]; [21],-29.2% and -1.4%
same,inhibition,[10]; [22],-44.8% and 9.17%
same,inhibition,[11]; at 0.5 µM,-4.75% (inactive) and 7.82% (inactive)
same,inhibition,[11]; [23],-19.4% and -2.99%
same,inhibition,[11]; [24],-1.52% and 19.2%
same,inhibition,[12]; at 0.5 µM,3.38% (inactive) and 18.2% (inactive)
same,inhibition,[12]; [25],-7.35% and 1.55%
same,inhibition,[12]; [26],-18.2% and 33.2%
same,inhibition,[13]; at 0.5 µM,-21.7% (inactive) and 11% (inactive)
same,inhibition,[13]; [19],-36.4% and 1.09%
same,inhibition,[13]; [20],-18.9% and -8.07%
same,inhibition,[14]; [27],7.87% and 16.2%
same,inhibition,[14]; at 0.5 µM,2.14% (inactive) and 11.2% (inactive)
same,inhibition,[14]; [28],1.67% and 2.25%
same,inhibition,[15],5.22% (inactive) and 8.56% (inactive)
same,inhibition,[15]; [29],-3.65% and 3.02%
same,inhibition,[15]; [30],2.06% and 7.11%
CN(C)c1cc(NC(=O)CNC(C)(C)C)c(O)c2c1C[C@H]1C[C@H]3[C@H](N(C)C)C(=O)C(C(N)=O)=C(O)[C@@]3(O)C(=O)C1=C2O,remaining NAD,[7],10 nM (inactive)
CC(C)(C)OC(=O)Nc1ccc(-c2cc(C(=O)NCCCCCCC(=O)NO)no2)cc1,inhibition,[9]; at 0.5 µM,-23.9% (inactive) and 0.63% (inactive)
same,inhibition,[9]; [18],-39.1% and -9.87%
same,inhibition,[9]; [19],-43.1% and 4.1%
same,inhibition,[9]; [20],61.5% and 70.7%
same,inhibition,[10]; at 0.5 µM,-72.5% (inactive) and -77.6% (inactive)
same,inhibition,[10]; [21],-95.4% and -52.6%
same,inhibition,[10]; [22],-69.5% and -63.5%
same,inhibition,[11]; at 0.5 µM,9.94% (inactive) and 21.1% (inactive)
same,inhibition,[11]; [23],2.31% and 13%
same,inhibition,[11]; [24],19.2% and 51.1%
same,inhibition,[12]; at 0.5 µM,-1.75% (inactive) and 9.21% (inactive)
same,inhibition,[12]; [25],-25.1% and -31.2%
same,inhibition,[12]; [26],-18.4% and -19.7%
same,inhibition,[13]; at 0.5 µM,-15% (inactive) and -8.72% (inactive)
same,inhibition,[13]; [19],-1.56% and 8.91%
same,inhibition,[13]; [20],69.3% and 57.6%
same,inhibition,[14]; [27],81.5% and 72.3%
same,inhibition,[14]; at 0.5 µM,-3.45% (inactive) and 2.97% (inactive)
same,inhibition,[14]; [28],90.6% and 89.6%
same,inhibition,[15],10.3% (inactive) and 12.5% (inactive)
same,inhibition,[15]; [29],8.87% and 11.7%
same,inhibition,[15]; [30],7.42% and 16.9%
O=c1cc(-c2ccc(O)c(O)c2)oc2cc(O)cc(O)c12,period change,[1],0.085 h (inactive)
same,survival,[16],0.75 (inactive)
same,parasite load remaining,[6],83% (inactive)
same,viability,[6],96.4%
CN(C)N=Nc1nc[nH]c1C(N)=O,survival,[16],12.2 (inactive)
same,parasite load remaining,[6],83.6% (inactive) and 67% (inactive)
same,viability,[6],97.7% and 78.1%
O=C1C(CCC(O)c2ccc(F)cc2)C(c2ccc(O)cc2)N1c1ccc(F)cc1 (stereo unspecified),z-score,[5],-0.345 (inactive)
COC(=O)C1=CO[C@@H](O)[C@@H]2C(CO)=CC[C@H]12,inhibition,[2],-3% (inactive)
same,fluorescence ratio (interference),[3],1 (inactive)
same,outcome,[4],inactive
same,z-score,[5],-0.175 (inactive)
COc1cc(C(=O)NC2CCN(C)CC2)ccc1Nc1ncc2c(n1)N(C1CCCC1)CCC(=O)N2C(C)C,liver cell % of control,[17],99.8%
same,parasite % of control,[17],139% (inactive)
CO[C@H]1/C=C/O[C@@]2(C)Oc3c(C)c(O)c4c(O)c(c(/C=N\N5CCN(C6CCCC6)CC5)c(O)c4c3C2=O)NC(=O)/C(C)=C\C=C\[C@H](C)[C@H](O)[C@@H](C)[C@@H](O)[C@@H](C)[C@H](OC(C)=O)[C@@H]1C,inhibition,[9]; at 0.5 µM,-26.5% (inactive)
same,inhibition,[9]; [18],5.18%
same,inhibition,[9]; [19],-21.5%
same,inhibition,[9]; [20],-13.2%
same,inhibition,[10]; at 0.5 µM,-17.9% (inactive)
same,inhibition,[10]; [21],-42.5%
same,inhibition,[10]; [22],-28.1%
same,inhibition,[11]; at 0.5 µM,-12% (inactive)
same,inhibition,[11]; [23],-9.84%
same,inhibition,[11]; [24],-22%
same,inhibition,[12]; at 0.5 µM,0.22% (inactive)
same,inhibition,[12]; [25],-17.7%
same,inhibition,[12]; [26],-11.8%
same,inhibition,[13]; at 0.5 µM,-7.15% (inactive)
same,inhibition,[13]; [19],-29.8%
same,inhibition,[13]; [20],-34%
same,inhibition,[14]; [27],4.16%
same,inhibition,[14]; at 0.5 µM,-5.57% (inactive)
same,inhibition,[14]; [28],10.5%
same,inhibition,[15],-10.7% (inactive)
same,inhibition,[15]; [29],-21%
same,inhibition,[15]; [30],-11%
Nc1nc(OCc2ccccc2)c2[nH]cnc2n1,period change,[1],-0.35 h (inactive)
same,inhibition,[2],-2% (inactive)
same,fluorescence ratio (interference),[3],0.9 (inactive)
same,outcome,[4],inactive
same,z-score,[5],-0.125 (inactive)
